# ATXN viability – viability counter-screen for ATXN expression inhibitors; Potency, µM (doses to about 56.7 µM), actives largely listed as cytotoxic; hit rate 0.49% among 400,000; S2 cells (HEK-293 line with an ATXN2-luciferase reporter) viability, CellTiter-Fluor protease fluorescence, 24 h; note: potency is the fitted concentration of half-maximal effect; nearly all actives have a fitted effect of over 40% in size
# HepG2 viability – HepG2 cytotoxicity, counter-screen for TGF-b inhibitors; HepG2 CAGA-GFP viability, ATP luminescence, 18 h; Potency, µM (top dose mostly 46.1 µM), for inactives: at the highest dose activity change, negative = cytotoxicity, usual class: cytotoxic; AID 588856; hit rate 0.76% among 410,000; note: potency is the fitted concentration of half-maximal effect
#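 HepG2 CAGA-GFP cells (1000/well, DMEM with 1% FBS) received compound, then TGF-beta at 500 pg/mL final, and were incubated 18 hours at 37 degrees C. Viability was read by CellTiter-Glo luminescence. Media-only wells were set as complete cell-killing and DMSO as no toxicity.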
# IL-1B inflam inh – inhibitors of inflammasome signaling (IL-1 beta secretion); hit rate 4.7% among 360,000; THP-1 LPS/ATP IL-1B secretion, AlphaLISA, 16 h; active compounds read low; AID 743279; activity change, % at 57.5 µM; in the data active = activity change below about -50%; inconclusive = mostly about -30% to -49%; note: % is set by controls: 0 for no effect and ±100 for the full control effect
#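 Secreted IL-1B measured by AlphaLISA bead assay after 16 h compound exposure of THP-1 cells; compounds (final up to 57.5 uM) added 1 h before LPS (250 ng/mL) and ATP (1.25 mM) stimulation; lower signal means less secretion.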
# ATXN2 expr inh – inhibitors of ATXN2 expression. HEK-293 ATXN2-luciferase reporter, luminescence, 24 h. Potency, µM (titrated, usually from 57 µM), for the others: at the highest dose activity change, negative = inhibition, most hits filed as inhibitors. hit rate 0.72% among 360,000; note: potency is the fitted concentration of half-maximal effect; % is set by controls: 0 for no effect and ±100 for the full control effect; nearly all actives have a fitted effect of over 55% in size
#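 qHTS (up to 57 uM final) was run with 24 h compound exposure of reporter cells at 37 °C. Each well was multiplexed: SteadyGlo luminescence measured ATXN2-luciferase expression after a fluorogenic Gly-Phe-AFC viability readout (25 uM final).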
# TGFb SMAD3 inh – inhibitors of TGF-b signaling; hit rate 1.2% among 410,000; Potency, µM (highest dose often 46.1 µM), for the others: at the highest dose activity, negative = inhibition, actives largely listed as inhibitors; AID 588855; HepG2 CAGA-GFP TGF-b/SMAD3 reporter, GFP fluorescence, 18 h; TGF-beta stimulated, 500 pg/mL final; note: potency is the fitted concentration of half-maximal effect; % is set by controls: 0 for no effect and ±100 for the full control effect; nearly all actives have a fitted effect of over 65% in size
#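 TGF-beta reporter screen: HEPG2 CAGA-GFP, 1% FBS, 500 pg/mL TGF-beta final, 18 h; per-cell GFP summed per well; curves fitted and categorized by class.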
# * marks the source's active call; other numbers are inactive results; i = inactive; ? = inconclusive; . = no result given; ! = not active in a repeat; [ ] = remark or other dose. In the library only some 5.7% were active in any assay of this set; here they are far more common. Unless noted, calls come from the whole dose curve; as a rule, active = well fitted curve in the direction sought with a large enough effect; inconclusive = small, poorly fitted or top-dose-only effect, or another doubt; inactive = no such curve, though single readings can be large; an effect the other way counts as inactive or inconclusive.
SMILES,ATXN viability,HepG2 viability,IL-1B inflam inh,ATXN2 expr inh,TGFb SMAD3 inh
Cc1cc(C)c(NC(=O)C2CCN(c3nnc(C)c4c(C)n(-c5ccccc5)nc34)CC2)c(C)c1,.,20.3%,.,.,?
CCOc1ccc(-c2csc(/C(C#N)=C\c3ccc(O)c([N+](=O)[O-])c3)n2)cc1,.,-6.7%,-6.2,?,5.01µM*
O=S(=O)(Nc1ccc(-c2ccc(N3CCCCC3)nn2)cc1)c1ccc(OC(F)(F)F)cc1,?,-18.6%,.,-8.6%,?
Cc1ccccc1[C@H](NC1c2ccccc2C=Cc2ccccc21)P(=O)(c1ccccc1)c1ccccc1,?,.,-74.3*,?,.
CC(C)C[C@@H](COCc1cccc(Cl)c1)N1CCN(C(=O)c2cccc(C(F)(F)F)c2)CCC1=O,?,.,?,-38.9%,.
O=C(Nc1ccncc1)c1sc2ccccc2c1Cl,i,-28.2%,-55.4*,29.1%,-30.4%
Cc1sc(NC(=O)CCl)c(C(=O)c2ccccc2)c1C,?,12.6µM*,-98.2*,?,?
CCCc1cnc(Nc2nc(C(N)Cc3ccc(C(F)(F)F)cc3)cs2)nc1 (stereo unspecified),.,11.2µM*,?,-15.8%,?
C=CCn1nc([N+](=O)[O-])nc1Sc1cccc2cccnc12,.,5.62µM*,-98.8*,22.4µM*,3.16µM*
Cc1c(N2C(=O)/C(=C\c3ccccc3O)SC2=S)c(=O)n(-c2ccccc2)n1C,i,-50.8%,?,-19.8%,?
O=S1(=O)CCOC[C@H](CC2CCCCC2)N1Cc1cccc(C(F)(F)F)c1,i,12.6µM*!,-2.5,-26.2%,?
COC(=O)c1ccc2c(c1)C(C)(C)C(/C=C/c1ccc(OC)c(OC)c1OC)=[N+]2C,?,-94.3%,-116.5*,25.1µM*,10µM*
Cc1ccc(O)c(-c2[nH]ncc2C(=O)c2ccc(Cl)cc2)c1,i,-25.6%,-85.6*,0.6%,0.0%
Cc1cccc(N2C(=O)c3cccc4c(N)ccc(c34)C2=O)c1,.,1.6%,-58.4*,-9.9%,183.7%
COCc1c(C(=O)N2CCC(N(C)C)C2)cnn1-c1ncc2c(n1)-c1ccccc1CCC2 (stereo unspecified),i,.,.,.,.
Cc1cccc(N2CCN(C(=O)C3CCN(S(=O)(=O)c4c(C)noc4/C=C/c4ccccc4F)CC3)CC2C)c1 (stereo unspecified),.,-16.7%,.,.,?
CCCCNC(=O)c1sc2ncnc(NCC3CCCO3)c2c1C (stereo unspecified),i,.,.,.,.
Cn1cnnc1Sc1ccc(CN2CCOc3ccc(C4=Cc5ccccc5CC4)cc3C2)o1,i,.,.,.,.
Cn1c(SCc2ccccc2Cl)nc(=O)c2c1NC(=O)CC2c1cc(F)ccc1F (stereo unspecified),i,-20.7%,.,9.9%,-0.6%
Cc1cc(NC(=O)Nc2cccc(Cl)c2)n(-c2ccccc2)n1,i,-3.0%,-14.0,-6.8%,0.3%
Cc1ccc2c(c1)-c1onc(C(=O)N(C)c3cccc(C(F)(F)F)c3)c1CO2,i,-6.6%,.,5.1%,3.4%
CCC(C)Sc1cc(-c2nc3ccc(Cl)cn3c2NC2CCCCC2)ccc1OC (stereo unspecified),i,-11.1%,-73.8*!,-6.0%,?
CCOc1ccc(-n2c(C)cc(/C=N/Nc3nc(C)cc(=O)[nH]3)c2C)cc1,i,-8.8%,-3.2,-11.8%,-14.9%
COc1cc(CN2c3ccc(Br)cc3C(=O)CS2(=O)=O)cc(OC)c1,.,-58.9%,.,.,11.2µM*
Cc1ccc([C@H]2C[C@@H](O)[C@H](n3cc(C4CC4)nn3)CN2CC2CCCCC2)cc1,i,-7.4%,-3.6,-10.1%,0.1%
SMILES,ATXN viability,HepG2 viability,IL-1B inflam inh,ATXN2 expr inh,TGFb SMAD3 inh
O=C(Nc1cccc(NC(=O)c2ccc(Cl)cc2Cl)c1)c1cccnc1,i,-19.4%,-53.9*,-19.1%,-3.7%
N#CC1C(=O)c2ccccc2C1c1ccccc1 (stereo unspecified),?,14.1µM*,-103.7*,?,?
O=C(CCS(=O)(=O)c1ccccc1)Nc1ncc([N+](=O)[O-])s1,i,-58.3%,-76.4*,-5.0%,15.8µM*
COc1cccc(Cn2c(CNS(=O)(=O)c3ccc(F)c(Cl)c3)nc3cccnc32)c1,.,-20.1%,.,.,?
Cc1ccc(S(=O)(=O)N2C[C@@H](C)[C@]3(C2)[C@H](O)[C@H](OC(=O)Nc2cccs2)C[C@H]2C(=O)N(c4ccccc4)C(=O)[C@H]23)cc1,.,-5.2%,-109.1*,?,?
Cc1cc(C)cc(N2C(=O)CSC23C(=O)N(Cc2c(F)cccc2Cl)c2ccccc23)c1 (stereo unspecified),i,-16.6%,.,?,?
c1ccc(Nc2ccccc2Nc2ccccn2)nc1,i,2.2%,-9.2,0.0%,12.0%
COc1ccc(Cn2c(O)c(C=Nc3ccc(O)cc3)c3ccccc3c2=O)cc1,i,-66.9%,-54.0*,?,-13.8%
Cc1cccc(OCC(=O)Nc2ccc(N3CCN(C(=O)c4ccco4)CC3)cc2)c1,?,-37.1%,-54.5*,?,?
O=C(O)CSc1cc(NS(=O)(=O)c2ccc(Cl)cc2)c2ccccc2c1O,i,6.31µM*,-84.2*,?,?
CC(C)Cc1ccc(C(=O)Nc2ccc(Cc3ccncc3)cc2)o1,i,-23.5%,-91.1*,-24.9%,-28.7%
COc1ccc(C2CC(=O)N3C(=C2C#N)SCC3(O)c2ccccc2)cc1 (stereo unspecified),i,-14.4%,-50.8*,42.0%,-8.8%
CCCCCCSc1cc(-c2nc3cc(C)ccn3c2NCCCC)ccc1OC,.,-49.8%,-87.2*,?,?
Nc1c(C(=O)NCCN2CCOCC2)c2nc3ccccc3nc2n1-c1cccc(F)c1,.,-31.6%,-62.7*,-15.3%,?
O=c1cc(-c2ccccc2)oc2cc(O)cc(O)c12,i,-80.5%,-0.3,59.6%,?
Nc1nc2ncn(COCCO)c2c(=O)[nH]1,.,5.0%,.,.,-1.1%
O=C(NCC(c1ccco1)N1CCCC1)c1ccccc1Sc1ccc(C(F)(F)F)cc1[N+](=O)[O-] (stereo unspecified),i,0.8%,-75.5*,-15.8%,-24.4%
O=C(Nc1cccc(Br)c1)c1ccc(Cl)c(S(=O)(=O)N2CCOCC2)c1,i,-31.3%,-96.2*,?,?
COc1ccccc1NC(=O)c1nn(C)c2c1CS(=O)(=O)c1ccccc1-2,i,9.8%,.,0.0%,-1.3%
COC(=O)CN1C(c2cccc(Cl)c2)=Nc2ccc(Cl)cc2C1c1ccccc1 (stereo unspecified),i,5.7%,-10.7,-3.6%,?

# Screens deposited in PubChem BioAssay by National Center for Advancing Translational Sciences (NCATS).
